The panel holds about 79,000 compounds, 15% with a hit somewhere; the sample as a whole holds those more often. Rule as the data show it: active = growth inhibition above about 70%; inactive = the rest.
Assays:
[1] = NCI Yeast Anticancer Drug Screen. Data for the rad50 strain (AID 155);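 also: 0% = growth of vehicle-only cultures of the same strain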; settings: S. cerevisiae rad50 strain growth inhibition; at 50.0 µM; stronger effect = higher value
Outline: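 A DNA repair-deficient yeast mutant serves as the test organism; compound-induced growth inhibition is calculated against vehicle-treated cells.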

[2] = NCI Yeast Anticancer Drug Screen. Data for the mec2-1 strain (AID 157); settings: S. cerevisiae mec2-1 strain, at 50.0 µM, stronger effect = higher value
Outline: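 Readout is yeast growth inhibition, normalised to vehicle-treated controls, in the mec2-1 strain exposed to compound.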

[3] = NCI Yeast Anticancer Drug Screen. Data for the sgs1 mgt1 strain (AID 161);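 also: 0% = growth of cultures given vehicle only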; settings: S. cerevisiae sgs1 mgt1 strain, at 50.0 µM, stronger effect = higher value
Outline: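 Yeast cells carrying a defined DNA-repair defect were exposed to test compounds. Growth inhibition was measured relative to vehicle-treated controls.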

[4] = NCI Yeast Anticancer Drug Screen. Data for the cln2 rad14 strain (AID 165);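 also: 0% = growth equal to vehicle treated cultures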; settings: S. cerevisiae cln2 rad14 strain, at 50.0 µM, stronger effect = higher value
Outline: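 Relative to vehicle controls, growth inhibition of compound-treated cln2 rad14 yeast was recorded.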

[5] = NCI Yeast Anticancer Drug Screen. Data for the bub3 strain (AID 167); settings: S. cerevisiae bub3 mutant strain, at 50.0 µM, stronger effect = higher value
Outline: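 Inhibition values come from growth of compound-treated mutant yeast normalised to vehicle-treated controls.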

[6] = NCI Yeast Anticancer Drug Screen. Data for the mlh1 rad18 strain (AID 175); settings: S. cerevisiae mlh1 rad18 strain growth inhibition; at 50.0 µM; stronger effect = higher value
Outline: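 Test agents were incubated with a yeast strain of defined genotype (DNA damage repair defect). Inhibition of growth was derived by comparison with vehicle-exposed cultures.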

Measured: growth inhibition

C=CN1C(=O)NC2(CCCCC2)C1=O
inactive: [1] -33.8% | [2] -40% | [3] -40.4% | [4] 7.55% | [5] -10.3% | [6] -25.6%

CC1=NNC(=O)C1(C)C
inactive: [1] -16.4% | [2] 0.7% | [3] -20.6% | [4] 26.1% | [5] 3.3% | [6] 4.55%

CC1(C)C2CCC(CCOC(=O)COc3ccc(Cl)cc3)C1C2 (configuration not stated)
inactive: [1] -9.45% | [2] 5.5% | [3] 12.1% | [4] -44.2% | [5] 3.15% | [6] 12.6%

CNC(=O)NCCc1c[nH]c2ccccc12
inactive: [1] -35.9% | [2] -19.9% | [3] -49.1% | [4] -24.1% | [5] -26.7% | [6] -40.9%

N#C/C(=C\c1cccs1)C(N)=S
inactive: [1] 6.85% | [2] -18.6% | [3] -6.45% | [4] -31.2% | [5] -9.1% | [6] 1.65%

CC(=O)Oc1cccc2cc3cc(C)cc(OC(C)=O)c3c(OC(C)=O)c12
inactive: [1] -7.15% | [2] 3.8% | [3] 2.95% | [4] -2.95% | [5] 6.5% | [6] 14.7%

CC1=NC(=Cc2ccc(O)cc2)C(=O)N1n1c(-c2ccccc2)nc2ccccc2c1=O
inactive: [1] -4.7% | [2] -10.3% | [3] -5.35% | [4] 2.6% | [5] -10.8% | [6] 3.45%

CCOC(=O)C(=O)Cc1cc(=O)n(C)c2ccccc12
inactive: [1] 12.5% | [2] 16.1% | [3] 16.4% | [4] 1.8% | [5] 13.9% | [6] 1.5%

Nc1c2cc3c(cc2c[n+]2ccc4ccccc4c12)OCO3
inactive: [1] 38.9% | [2] 44% | [3] 32.6% | [4] 19.9% | [5] 43.9% | [6] 54.5%

C1OC1CO[C@H]1CO[C@H]2[C@@H]1OC[C@@H]2OCC1CO1 (some centres not stated)
inactive: [1] -9.35% | [2] -2.4% | [3] 8.05% | [4] -30.5% | [5] 18.1% | [6] 2.25%

Cc1ccc(C)o1
inactive: [1] -5.3% | [2] 5.5% | [3] -8.65% | [4] -12.2% | [5] -1.1% | [6] 2.6%

CCCCCCCOC(=O)c1ccccc1Cl
inactive: [1] 7.3% | [2] -10.1% | [3] 23.4% | [4] -6.7% | [5] 13.9% | [6] 2%

COC(=O)[C@@H](CO)NC(=O)OC(C)(C)C
inactive: [1] -27.6% | [2] -15% | [3] -24.1% | [4] 21.6% | [5] 9.4% | [6] -12.8%

COC(=O)C1(CC(=O)c2ccc(N3CCN(c4ccc(C(=O)CC5(C(=O)OC)NC(=S)NC(=O)C5C#N)cc4)CC3)cc2)NC(=S)NC(=O)C1C#N (configuration not stated)
inactive: [1] -19.5% | [2] -0.6% | [3] -21.4% | [4] 3.95% | [5] -18% | [6] -17.1%

Cn1ncc(C(=O)O)c1[N+](=O)[O-]
inactive: [1] 6.85% | [2] -14.5% | [3] 8.35% | [4] -37.6% | [5] -6.2% | [6] 5.25%

Cc1ccc(C2CCC(C#N)=CN2C)cc1 (configuration not stated)
inactive: [1] 11.5% | [2] -0.25% | [3] 1.5% | [4] -39.4% | [5] -13% | [6] 3.6%

CCNc1ccc(N=Nc2ccc(-c3ccc(N=Nc4ccc(NCC)c5ccccc45)c(OC)c3)cc2OC)c2ccccc12
inactive: [1] -1.15% | [2] 18.1% | [3] 5.55% | [4] 23.3% | [5] 26.9% | [6] 36%

COc1ccc(CSCc2cc(OC)c(OC)c(OC)c2)cc1
inactive: [1] -13.5% | [2] 16.8% | [3] -24.1% | [4] 0.3% | [5] 51.2% | [6] -2.15%

O=C(c1ccccc1)C1C(c2ccccc2)C=CC(c2ccccc2)C1C(=O)c1ccccc1 (configuration not stated)
inactive: [1] -18.4% | [2] -11.3% | [3] -9% | [4] -4.55% | [5] 3.2% | [6] -22.6%

CCc1c(C)nc2[nH]ncn2c1=O
inactive: [1] 10.8% | [2] -2.1% | [3] 11.1% | [4] -2.25% | [5] 7.25% | [6] 6.7%

O=c1cc([N+](=O)[O-])c2c([nH]1)CCC2
inactive: [1] -5.3% | [2] 1.3% | [3] 12.8% | [4] -27.8% | [5] -6.15% | [6] -0.5%

CC(=O)Nc1ccc(S(=O)(=O)N/N=C/c2ccc3c(c2)OCO3)cc1
inactive: [1] 4.85% | [2] -20.2% | [3] 2.55% | [4] 2.15% | [5] -33.7% | [6] -20.5%

O=C(/C=C\c1ccccc1Cl)/C=C/c1ccccc1Cl
inactive: [1] 11.2% | [2] 2.75% | [3] -4.6% | [4] -42.3% | [5] -0.35% | [6] 11.8%

CCN(CC)c1ncnc2c1cnn2C
inactive: [1] -14.8% | [2] -14.4% | [3] 8.75% | [4] 11% | [5] -15.9% | [6] -28%

C=CCOC(=O)/C=C\C(=O)OCC=C
inactive: [1] -4.6% | [2] 30.6% | [3] 6.8% | [4] -25.3% | [5] 9.1% | [6] 3.15%

CC1(C)CC2=C(Sc3ccccc3N2)C(=O)C1C(=O)C(=O)Nc1cccc([N+](=O)[O-])c1 (configuration not stated)
inactive: [1] -22.1% | [2] -22.8% | [3] -11.7% | [4] -35.9% | [5] 2% | [6] 1.1%

CCN1C(=O)N(CC)C2(CC(=O)c3ccccc3O2)C1=O (configuration not stated)
inactive: [1] 15.2% | [2] -3.45% | [3] 20.2% | [4] 7.15% | [5] 20.1% | [6] 19.6%

CN(C)C(=O)c1ccc([N+](=O)[O-])cc1
inactive: [1] 21.1% | [2] 6.4% | [3] 11.8% | [4] 12.1% | [5] -4.75% | [6] -23.4%

N#CC(NCc1ccccc1)C(O)c1ccccc1 (configuration not stated)
inactive: [1] 17.8% | [2] 11% | [3] 2.25% | [4] 16.8% | [5] 9.25% | [6] 11.9%

CC1(C)[C@@H]2C[C@H]1C(Cc1cccc(C[C@H]3c4cc(-c5ccccn5)ncc4[C@H]4C[C@@H]3C4(C)C)c1)c1cc(-c3ccccn3)ncc12 (some centres not stated)
inactive: [1] -2.2% | [2] -14.7% | [3] 4.95% | [4] -7.7% | [5] 45.2% | [6] -8.65%

CC(=S)NNC(=O)c1ccncc1
inactive: [1] -14.1% | [2] 6.05% | [3] -8.2% | [4] -1.15% | [5] -20.1% | [6] -14.9%

CCCCCCC1=CCCC1=O
inactive: [1] -3.5% | [2] -25.4% | [3] -3.35% | [4] -3.6% | [5] 2.55% | [6] 11.5%

O=C1CC(=O)N(c2ccccc2)N1
inactive: [1] 35.2% | [2] 7.45% | [3] 45% | [4] 19.9% | [5] 35.1% | [6] 16.9%

CSCCCN(CCCSC)CCCSC
inactive: [1] -12.6% | [2] -12.9% | [3] -0.3% | [4] 5.5% | [5] 4.5% | [6] -26.6%

C(#Cc1ccccc1)/C=C/C(=C\c1ccccc1)c1ccccc1
inactive: [1] 6.6% | [2] 4.9% | [3] -4.9% | [4] 11.8% | [5] 20.8% | [6] 33.5%

CCCCCCCCCCCCCCCCOCC(O)CO (configuration not stated)
inactive: [1] -8.55% | [2] -29.2% | [3] 1.25% | [4] -5.65% | [5] -17.1% | [6] -56.9%

N#C/C(=C\c1ccc2[nH]ccc2c1)C(=O)NCCCCNC(=O)/C(C#N)=C/c1ccc2[nH]ccc2c1
inactive: [1] 5.35% | [2] 23.2% | [3] 10.4% | [4] -21.4% | [5] 9.65% | [6] 5.7%

From PubChem BioAssay (NCI)
